Laboratory results reported in PubChem BioAssay (NCI).
About 83,000 compounds went through this panel and 20% of them were active in at least one assay; those are over-represented in the sample as a whole.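 In brief: 96-well plates, 48 h treatment, single concentration, percent growth endpoint.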 A number with no mark means an inactive call. Active and inactive are the calls of the source. How the source made its calls: active means growth percent below 10; inactive means the rest.

What follows are compounds tested on M14 melanoma (assay: NCI-60 one-dose screen, 48 h (100 = growth as untreated, 0 = no growth, -100 = all killed)). Settings: 10 µM unless noted.

SMILES	growth
Cc1ccc2nc(NC(=O)CSC(=S)N3CCN(C)CC3)sc2c1	107%
CC[Si](CC)(CC)OC1[C@@H](O[Si](CC)(CC)CC)[C@@H](CNC(=O)NC)O[C@H]1n1cnc2c(NC(=O)Nc3ccccc3)ncnc21 (stereo partly specified)	99.9%
COc1ccc(C2SC(C)C(=O)N2CCc2cccs2)cc1OC (stereo unspecified)	121%
Cc1cc(=O)[nH]n1-c1cc(Cl)ccc1N	99.8%
c1ccc2cc(Cn3c(-c4ccc5ccccc5c4)[n+](Cc4ccc5ccccc5c4)c4ccccc43)ccc2c1	-72.8% (active)
COc1cc2nc(SCc3cc(OC)c(OC)c(OC)c3)n(-c3ccccc3OC)c(=O)c2cc1OC	77.1%
